This is part of a sample that, as a whole, favours compounds with a hit. Of some 79,000 tested, about 15% had one in any assay. Calls of active or inactive are those of the source. No stated cut-off is given here; in the data, active means growth inhibition above about 70%; inactive means the rest.
Columns and labels:
[1] = NCI Yeast Anticancer Drug Screen. Data for the rad52 strain (AID 147);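 further: 0% = growth of vehicle-treated control cultures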; conditions: S. cerevisiae rad52 mutant growth inhibition, active compounds read high
How it was run: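 Vehicle-treated cultures served as the reference for growth inhibition of compound-exposed yeast bearing a DNA repair mutation.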

[2] = NCI Yeast Anticancer Drug Screen. Data for the wt1 strain (AID 149);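 further: 0% = growth of vehicle-treated wt1 cultures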; conditions: S. cerevisiae wt1 strain (SPY 50644) growth inhibition, active compounds read high
How it was run: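 Vehicle-normalised growth inhibition; strain wt1; compound exposure.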

[3] = NCI Yeast Anticancer Drug Screen. Data for the rad50EPP+ strain (AID 151);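 further: 0% = growth of vehicle-treated control cultures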; conditions: S. cerevisiae rad50 mutant strain, active compounds read high
How it was run: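 In this screen, rad50EPP+ yeast were exposed to compounds. Growth inhibition was scored against vehicle-treated controls.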

[4] = NCI Yeast Anticancer Drug Screen. Data for the mgt1 strain (AID 153); conditions: S. cerevisiae mgt1 mutant growth inhibition, active compounds read high
How it was run: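 mgt1 strain exposed; growth vs vehicle control recorded as inhibition.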

[5] = NCI Yeast Anticancer Drug Screen. Data for the rad50 strain (AID 155);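 further: 0% = growth of vehicle-only cultures of the same strain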; conditions: S. cerevisiae rad50 strain growth inhibition, active compounds read high
How it was run: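 A DNA repair-deficient yeast mutant serves as the test organism; compound-induced growth inhibition is calculated against vehicle-treated cells.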

[6] = NCI Yeast Anticancer Drug Screen. Data for the rad14 strain (AID 159);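 further: 0% = growth of vehicle-treated control cultures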; conditions: S. cerevisiae rad14 strain growth inhibition, active compounds read high
How it was run: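 Vehicle-treated cultures served as the baseline for growth inhibition of a DNA repair-mutant yeast strain exposed to each compound.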

[7] = NCI Yeast Anticancer Drug Screen. Data for the sgs1 mgt1 strain (AID 161);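 further: 0% = growth of cultures given vehicle only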; conditions: S. cerevisiae sgs1 mgt1 strain, active compounds read high
How it was run: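 Genetically altered yeast, compound exposure, growth inhibition relative to vehicle.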

[8] = NCI Yeast Anticancer Drug Screen. Data for the CLN2oe strain (AID 163);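 further: 0% = growth of vehicle-only control cultures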; conditions: S. cerevisiae CLN2oe strain, active compounds read high
How it was run: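 Inhibition relative to vehicle-treated yeast is reported. Cells: strain with genetic alteration in cell-cycle control, grown with compound.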

[9] = NCI Yeast Anticancer Drug Screen. Data for the cln2 rad14 strain (AID 165);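 further: 0% = growth equal to vehicle treated cultures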; conditions: S. cerevisiae cln2 rad14 strain, active compounds read high
How it was run: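 Each compound was tested on cln2 rad14 yeast. Inhibition of growth was calculated against vehicle-exposed controls.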

[10] = NCI Yeast Anticancer Drug Screen. Data for the bub3 strain (AID 167); conditions: S. cerevisiae bub3 mutant strain, active compounds read high
How it was run: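 Inhibition values come from growth of compound-treated mutant yeast normalised to vehicle-treated controls.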

[11] = NCI Yeast Anticancer Drug Screen. Data for the wt2 strain (AID 169);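 further: 0% = growth of vehicle-treated yeast cultures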; conditions: S. cerevisiae wt2 strain growth inhibition, active compounds read high
How it was run: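 Inhibition of yeast growth was determined after compound treatment, normalised to controls receiving only vehicle.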

[12] = NCI Yeast Anticancer Drug Screen. Data for the mlh1 strain (AID 171);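 further: 0% = growth of vehicle-treated control cultures of the same strain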; conditions: S. cerevisiae mlh1 strain growth inhibition, active compounds read high
How it was run: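 Vehicle-normalised growth inhibition of a repair- or checkpoint-altered yeast strain following compound treatment.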

[13] = NCI Yeast Anticancer Drug Screen. Data for the sgs1 strain (AID 173);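 further: 0% = growth of vehicle-only control cultures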; conditions: S. cerevisiae sgs1 mutant, active compounds read high
How it was run: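 Screen format: yeast with repair or checkpoint alterations, compound exposure, growth read relative to vehicle.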

[14] = NCI Yeast Anticancer Drug Screen. Data for the mlh1 rad18 strain (AID 175); conditions: S. cerevisiae mlh1 rad18 strain growth inhibition, active compounds read high
How it was run: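 Vehicle-treated cultures served as the reference for growth inhibition in a yeast strain carrying DNA damage repair alterations exposed to each compound.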

[15] = NCI Yeast Anticancer Drug Screen. Data for the rad18 strain (AID 177); conditions: S. cerevisiae rad18 mutant growth inhibition, active compounds read high
How it was run: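 Test articles were incubated with altered yeast defective in DNA damage repair. Results are given as inhibition of growth versus vehicle.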

[16] = at 5.0 µM (retest, dose inferred, filed as 0.5)
[17] = at 50.0 µM (retest, dose inferred, filed as 5.0)

Measured: growth inhibition

CC(=O)Oc1ccc2c(c1)Cc1cc(N=C3C=CC(=O)O3)ccc1-2
inactive: [1]; at 1.2 µM 14% | [1]; at 3.7 µM 41% | [2]; at 1.2 µM 2% | [2]; at 3.7 µM 24% | [4]; at 1.2 µM 9% | [4]; at 3.7 µM 36% | [5]; at 1.2 µM 9% | [5]; at 3.7 µM 55% | [5]; [16] 43% | [6]; at 1.2 µM 16% | [6]; at 3.7 µM 42% | [7]; [16] 64% | [8]; at 1.2 µM 2% | [8]; at 3.7 µM 23% | [9]; [16] 19% | [10]; at 1.2 µM -8% | [10]; at 3.7 µM 13% | [10]; [16] 31% | [11]; at 1.2 µM 3% | [11]; at 3.7 µM 36% | [12]; at 1.2 µM 18% | [12]; at 3.7 µM 51% | [13]; at 1.2 µM 17% | [13]; at 3.7 µM 56% | [14]; [16] 62% | [15]; at 1.2 µM 15% | [15]; at 3.7 µM 50%
active: [1]; at 11.0 µM 98% | [1]; at 33.0 µM 98% | [1]; at 100.0 µM 94% | [2]; at 11.0 µM 96% | [2]; at 33.0 µM 99% | [2]; at 100.0 µM 96% | [3]; at 1.2 µM 78% | [3]; at 3.7 µM 96% | [3]; at 11.0 µM 99% | [3]; at 33.0 µM 98% | [3]; at 100.0 µM 93% | [4]; at 11.0 µM 99% | [4]; at 33.0 µM 99% | [4]; at 100.0 µM 96% | [5]; at 11.0 µM 97% | [5]; at 33.0 µM 98% | [5]; [17] 99% | [5]; at 50.0 µM 99.5% | [5]; at 100.0 µM 92% | [6]; at 11.0 µM 99% | [6]; at 33.0 µM 99% | [6]; at 100.0 µM 95% | [7]; [17] 99% | [7]; at 50.0 µM 99.6% | [8]; at 11.0 µM 94% | [8]; at 33.0 µM 99% | [8]; at 100.0 µM 95% | [9]; [17] 99% | [9]; at 50.0 µM 98.8% | [10]; at 11.0 µM 95% | [10]; at 33.0 µM 98% | [10]; [17] 98% | [10]; at 50.0 µM 99.7% | [10]; at 100.0 µM 95% | [11]; at 11.0 µM 99% | [11]; at 33.0 µM 99% | [11]; at 100.0 µM 96% | [12]; at 11.0 µM 98% | [12]; at 33.0 µM 99% | [12]; at 100.0 µM 97% | [13]; at 11.0 µM 99% | [13]; at 33.0 µM 99% | [13]; at 100.0 µM 96% | [14]; [17] 99% | [14]; at 50.0 µM 85% | [15]; at 11.0 µM 97% | [15]; at 33.0 µM 98% | [15]; at 100.0 µM 96%

Reference: PubChem BioAssay (NCI)
